The source made the active and inactive calls. How the source made its calls: active means hit-call score of the fitted dose curve at least 0.9, where 1 is the maximum; inactive means score below 0.9.
Tests used:
[1] = read-out: Interleukin-8 (IL8), CXCL8 (gene 3576); assay: BSK_CASM3C_IL8: BioMAP Diversity Plus: CASM3C Assay for Interleukin-8 (IL8) Biomarker Activity (AID 2283042); conditions: primary human coronary artery smooth muscle cells; actives raise or lower the signal;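 further: IL-8 protein level quantified by ELISA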
[2] = read-out: Human Leukocyte Antigen - DR isotype (HLADR), HLA-DRA (gene 3122); assay: BSK_CASM3C_HLADR: BioMAP Diversity Plus: CASM3C Assay for Human Leukocyte Antigen - DR isotype (HLADR) Biomarker Activity (AID 2283043); conditions: primary human coronary artery smooth muscle cells; actives raise or lower the signal;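 further: cell-surface HLA-DR protein level quantified by ELISA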
[3] = read-out: Macrophage colony-stimulating factor (MCSF), CSF1 (gene 1435); assay: BSK_CASM3C_MCSF: BioMAP Diversity Plus: CASM3C Assay for Macrophage colony-stimulating factor (MCSF) Biomarker Activity (AID 2283044); conditions: primary human coronary artery smooth muscle cells; actives raise or lower the signal;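 further: M-CSF protein amount quantified by ELISA after 24 h exposure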
[4] = read-out: Low-density lipoprotein receptor (LDLR), LDLR (gene 3949); assay: BSK_CASM3C_LDLR: BioMAP Diversity Plus: CASM3C Assay for Low-density lipoprotein receptor (LDLR) Biomarker Activity (AID 2283045); conditions: primary human coronary artery smooth muscle cells; actives raise or lower the signal;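 further: LDLR protein level on the cell surface quantified by ELISA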
[5] = read-out: Monocyte Chemoattractant Protein-1 (MCP1), CCL2 (gene 6347); assay: BSK_CASM3C_MCP1: BioMAP Diversity Plus: CASM3C Assay for Monocyte Chemoattractant Protein-1 (MCP1) Biomarker Activity (AID 2283046); conditions: primary human coronary artery smooth muscle cells; actives raise or lower the signal;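 further: MCP-1 level quantified by ELISA 24 h after dosing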
[6] = BSK_CASM3C_Proliferation: Cell Proliferation Assessment in the BioMAP Diversity Plus: CASM3C Assay (AID 2283047); conditions: primary human coronary artery smooth muscle cells;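 further: sulforhodamine B total protein stain as relative cell number at 560 nm; sub-confluent cells exposed 48 h before staining; fitted both ways against DMSO so gain or loss of cell number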
[7] = read-out: Monokine induced gamma interferon (MIG), CXCL9 (gene 4283); assay: BSK_CASM3C_MIG: BioMAP Diversity Plus: CASM3C Assay for Monokine induced gamma interferon (MIG) Biomarker Activity (AID 2283048); conditions: primary human coronary artery smooth muscle cells; actives raise or lower the signal;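 further: MIG protein level measured by ELISA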
[8] = read-out: serum amyloid A (SAA), SAA1 (gene 6288); assay: BSK_CASM3C_SAA: BioMAP Diversity Plus: CASM3C Assay for serum amyloid A (SAA) Biomarker Activity (AID 2283049); conditions: primary human coronary artery smooth muscle cells; actives raise or lower the signal;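 further: SAA protein level quantified by ELISA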
[9] = BSK_CASM3C_SRB: Viability Assessment in the BioMAP Diversity Plus: CASM3C Assay (AID 2283050); conditions: primary human coronary artery smooth muscle cells;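 further: cells exposed to compound for 24 h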
[10] = read-out: Thrombomodulin, THBD (gene 7056); assay: BSK_CASM3C_Thrombomodulin: BioMAP Diversity Plus: CASM3C Assay for Thrombomodulin Biomarker Activity (AID 2283051); conditions: primary human coronary artery smooth muscle cells; actives raise or lower the signal;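 further: thrombomodulin protein level measured by ELISA 24 h after dosing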
[11] = read-out: Tissue Factor, F3 (gene 2152); assay: BSK_CASM3C_TissueFactor: BioMAP Diversity Plus: CASM3C Assay for Tissue Factor Biomarker Activity (AID 2283052); conditions: primary human coronary artery smooth muscle cells; actives raise or lower the signal;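 further: cell surface tissue factor protein level read by ELISA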
[12] = read-out: Interferon-gamma inducible Protein 10 (IP10), CXCL10 (gene 3627); assay: BSK_hDFCGF_IP10: BioMAP Diversity Plus: hDFCGF Assay for Interferon-gamma inducible Protein 10 (IP10) Biomarker Activity (AID 2283053); conditions: primary human foreskin fibroblasts; actives raise or lower the signal
How it was run: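 Primary foreskin fibroblasts, human; 24 h compound exposure; IP-10 by ELISA; bidirectional fit vs DMSO.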

[13] = read-out: Urokinase-type plasminogen activator receptor (uPAR), PLAUR (gene 5329); assay: BSK_CASM3C_uPAR: BioMAP Diversity Plus: CASM3C Assay for Urokinase-type plasminogen activator receptor (uPAR) Biomarker Activity (AID 2283054); conditions: primary human coronary artery smooth muscle cells; actives raise or lower the signal;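 further: cell-surface uPAR protein level quantified by ELISA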
[14] = read-out: Vascular cell adhesion molecule 1 (VCAM1), VCAM1 (gene 7412); assay: BSK_CASM3C_VCAM1: BioMAP Diversity Plus: CASM3C Assay for Vascular cell adhesion molecule 1 (VCAM1) Biomarker Activity (AID 2283055); conditions: primary human coronary artery smooth muscle cells; actives raise or lower the signal;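 further: VCAM-1 protein level quantified by ELISA on the cells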
[15] = read-out: Epidermal growth factor receptor (EGFR), EGFR (gene 1956); assay: BSK_hDFCGF_EGFR: BioMAP Diversity Plus: hDFCGF Assay for Epidermal growth factor receptor (EGFR) Biomarker Activity (AID 2283057); conditions: primary human foreskin fibroblasts; actives raise or lower the signal
How it was run: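 hDFCGF system, primary human foreskin fibroblasts; compound 24 h; EGFR measured by ELISA; DMSO = negative control/baseline; bidirectional fitting.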

[16] = read-out: Interleukin-8 (IL8), CXCL8 (gene 3576); assay: BSK_hDFCGF_IL8: BioMAP Diversity Plus: hDFCGF Assay for Interleukin-8 (IL8) Biomarker Activity (AID 2283058); conditions: primary human foreskin fibroblasts; actives raise or lower the signal
How it was run: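 ELISA read-out of IL-8 from primary human foreskin fibroblast cultures taken 24 h after dosing; values are bidirectional fits relative to DMSO vehicle.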

[17] = BSK_hDFCGF_Proliferation: Cell Proliferation Assessment in the BioMAP Diversity Plus: hDFCGF Assay (AID 2283059); conditions: primary human foreskin fibroblasts;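 further: curves fitted for both rise and fall of signal versus DMSO baseline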
How it was run: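 Steps: dose primary human dermal fibroblasts (foreskin); […] fix in 10% TCA; stain with 0.1% SRB; read 560 nm; fit gain or loss of signal against DMSO.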

[18] = read-out: Macrophage colony-stimulating factor (MCSF), CSF1 (gene 1435); assay: BSK_hDFCGF_MCSF: BioMAP Diversity Plus: hDFCGF Assay for Macrophage colony-stimulating factor (MCSF) Biomarker Activity (AID 2283060); conditions: primary human foreskin fibroblasts; actives raise or lower the signal
How it was run: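 ELISA read-out of M-CSF in human dermal foreskin fibroblast cultures, 24 h after chemical dosing; gain or loss of signal fitted bidirectionally relative to DMSO baseline.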

[19] = BSK_hDFCGF_SRB: Viability Assessment in the BioMAP Diversity Plus: hDFCGF Assay (AID 2283061); conditions: primary human foreskin fibroblasts;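 further: cells exposed to compound for 24 h before the read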
How it was run: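 Primary human foreskin fibroblasts; 24 h post-dose; fixed 10% TCA, stained 0.1% SRB, A560 read; total protein as overt cytotoxicity measure; curves fit bidirectionally vs DMSO control.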

[20] = read-out: TIMP metallopeptidase inhibitor 1 (TIMP1), TIMP1 (gene 7076); assay: BSK_hDFCGF_TIMP1: BioMAP Diversity Plus: hDFCGF Assay for TIMP metallopeptidase inhibitor 1 (TIMP1) Biomarker Activity (AID 2283062); conditions: primary human foreskin fibroblasts; actives raise or lower the signal
How it was run: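 ELISA readout of TIMP-1 from human dermal foreskin fibroblast cultures 24 h post-dosing. Curves were fitted in both directions against DMSO baseline, with SRB total-protein staining in parallel cultures as a cytotoxicity check.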

[21] = read-out: Monokine induced gamma interferon (MIG), CXCL9 (gene 4283); assay: BSK_hDFCGF_MIG: BioMAP Diversity Plus: hDFCGF Assay for Monokine induced gamma interferon (MIG) Biomarker Activity (AID 2283063); conditions: primary human foreskin fibroblasts; actives raise or lower the signal
How it was run: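 Fibroblasts (human foreskin, primary) dosed, 24 h, MIG by ELISA; fit bidirectional vs DMSO.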

[22] = read-out: Matrix Metallopeptidase 1 (MMP1), MMP1 (gene 4312); assay: BSK_hDFCGF_MMP1: BioMAP Diversity Plus: hDFCGF Assay for Matrix Metallopeptidase 1 (MMP1) Biomarker Activity (AID 2283064); conditions: primary human foreskin fibroblasts; actives raise or lower the signal
How it was run: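 hDFCGF primary fibroblasts (human foreskin); chemical added; 24 h; MMP1 by ELISA; bidirectional fit vs DMSO.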

[23] = read-out: Vascular cell adhesion molecule 1 (VCAM1), VCAM1 (gene 7412); assay: BSK_hDFCGF_VCAM1: BioMAP Diversity Plus: hDFCGF Assay for Vascular cell adhesion molecule 1 (VCAM1) Biomarker Activity (AID 2283065); conditions: primary human foreskin fibroblasts; actives raise or lower the signal
How it was run: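 ELISA read-out of VCAM-1 on human skin fibroblasts, 24 h post-dose; gain or loss of signal fitted bidirectionally against DMSO baseline.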

[24] = read-out: Plasminogen activator inhibitor-1 (PAI1), SERPINE1 (gene 5054); assay: BSK_hDFCGF_PAI1: BioMAP Diversity Plus: hDFCGF Assay for Plasminogen activator inhibitor-1 (PAI1) Biomarker Activity (AID 2283066); conditions: primary human foreskin fibroblasts; actives raise or lower the signal
How it was run: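 Primary dermal fibroblasts (human foreskin), hDFCGF system; compound 24 h; PAI-1 by ELISA; bidirectional fit vs DMSO control.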

[25] = read-out: Interferon-gamma inducible Protein 10 (IP10), CXCL10 (gene 3627); assay: BSK_KF3CT_IP10: BioMAP Diversity Plus: KF3CT Assay for Interferon-gamma inducible Protein 10 (IP10) Biomarker Activity (AID 2283068); conditions: primary human keratinocytes with fibroblasts; actives raise or lower the signal
How it was run: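 KF3CT co-culture (keratinocytes + foreskin fibroblasts), 24 h compound, IP-10 by ELISA; bidirectional fit vs DMSO baseline.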

[26] = read-out: Interleukin-1 alpha (IL1a), IL1A (gene 3552); assay: BSK_KF3CT_IL1a: BioMAP Diversity Plus: KF3CT Assay for Interleukin-1 alpha (IL1a) Biomarker Activity (AID 2283070); conditions: primary human keratinocytes with fibroblasts; actives raise or lower the signal
How it was run: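 Chemicals were dosed onto co-cultured human keratinocytes and foreskin fibroblasts, IL-1a was quantified by ELISA at 24 h, and activity was fitted in both directions relative to DMSO controls.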

[27] = read-out: TIMP metallopeptidase inhibitor 2 (TIMP2), TIMP2 (gene 7077); assay: BSK_KF3CT_TIMP2: BioMAP Diversity Plus: KF3CT Assay for TIMP metallopeptidase inhibitor 2 (TIMP2) Biomarker Activity (AID 2283071); conditions: primary human keratinocytes with fibroblasts; actives raise or lower the signal
How it was run: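 Cells: human keratinocytes co-cultured with foreskin fibroblasts. Treat with chemical, 24 h. Measure TIMP-2 by ELISA; fit curves bidirectionally vs DMSO baseline.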

[28] = read-out: urokinase plasminogen activator (uPA), PLAU (gene 5328); assay: BSK_KF3CT_uPA: BioMAP Diversity Plus: KF3CT Assay for urokinase plasminogen activator (uPA) Biomarker Activity (AID 2283075); conditions: primary human keratinocytes with fibroblasts; actives raise or lower the signal
How it was run: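 ELISA readout of uPA, analyzed for signal gain or loss relative to DMSO, from a human primary keratinocyte–foreskin fibroblast co-culture measured 24 h after chemical treatment.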

CD40, CD40 (gene 958) = assay: BSK_LPS_CD40: BioMAP Diversity Plus: LPS Assay for CD40 Biomarker Activity (AID 2283076); conditions: primary human HUVEC with PBMC; actives raise or lower the signal
How it was run: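 ELISA readout of CD40 in HUVEC/PBMC co-culture (BSK_LPS system), 24 h post-dosing; bidirectional curve fit, DMSO baseline; parallel SRB total-protein staining for cytotoxicity.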

Measured: outcome

CCCC[N+](CCCC)(CCCC)CCCC
inactive: all assays above
